FBW7 act = human FBW7 E3 ligase activation, primary screen; Q969H0; hit rate 0.13% among 650,000; AlphaScreen FBW7–phospho-cyclin E peptide binding, activator screen; normalized activity (activation), % at 26.1 µM; in the data active means normalized activity above about 1.9%;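 further: purified mutant Fbw7 with reduced substrate affinity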
GPR151 ag = activates the human receptor GPR151 | PathHunter beta-arrestin GPR151 cells, luminescence | hit rate 1% among 650,000 | activation, % at 11.2 µM | Q8TDV0; in the data active means activation above about 4.9%
TEAD-YAP inh = TEAD-YAP interaction inhibition; HEK-TIYL cells, TEAD-Gal4/YAP UAS-luciferase luminescence; inhibition, % at 9.12 µM; hit rate 1.4% among 640,000; AID 1259422; in the data active means inhibition above about 32%
MITF inh = inhibitors of human MITF; hit rate 0.91% among 650,000; inhibition, % at 2.6 µM; AlphaScreen MITF homodimerization, bead proximity signal; AID 1259374; in the data active means inhibition above about 50%
Target sequence (O75030 whole entry, looked up): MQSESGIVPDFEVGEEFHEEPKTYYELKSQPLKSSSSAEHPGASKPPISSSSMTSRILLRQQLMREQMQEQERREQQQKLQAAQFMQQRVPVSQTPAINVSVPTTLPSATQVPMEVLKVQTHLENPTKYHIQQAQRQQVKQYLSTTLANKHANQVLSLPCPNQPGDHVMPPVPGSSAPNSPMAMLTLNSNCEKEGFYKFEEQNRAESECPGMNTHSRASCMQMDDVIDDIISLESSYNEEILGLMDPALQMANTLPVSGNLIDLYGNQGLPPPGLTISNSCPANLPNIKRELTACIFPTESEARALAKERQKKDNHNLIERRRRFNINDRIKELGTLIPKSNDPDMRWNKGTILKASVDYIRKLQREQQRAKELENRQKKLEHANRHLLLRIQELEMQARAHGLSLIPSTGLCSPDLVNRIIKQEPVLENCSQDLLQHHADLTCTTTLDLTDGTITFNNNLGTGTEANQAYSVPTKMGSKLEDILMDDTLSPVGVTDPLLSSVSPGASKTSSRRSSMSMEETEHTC
Hits are given with their value; – = inactive; · = no result given; ! = not active in a repeat. Rows were chosen to be rich in hits. Some 3.5% of all compounds tested hit in one or more screens of this group.

SMILES	FBW7 act	GPR151 ag	TEAD-YAP inh	MITF inh
O=C(CSc1nc(=O)n(CCCO)c2c1CCCC2)N1CCN(c2ccccc2)CC1	–	–	–	–
O=C(NCc1ccccc1)c1ccc(CN2CCC(Cc3ccccc3)CC2)cc1	–	–	–	–
O=c1cc(-c2cc(O)c(O)c([C@@H]3O[C@H](CO)[C@@H](O)[C@H](O)[C@H]3O)c2)oc2cc(O[C@@H]3O[C@H](CO)[C@@H](O)[C@H](O)[C@H]3O)cc(O)c12	–	–	–	–
Cc1ccc2nc(/C(C#N)=C/c3ccc[nH]3)[nH]c2c1	–	–	–	–
Cc1ccc(C(=O)Nc2ccc(C(=O)N3CCCCC3)cc2)cc1	3.4	–	–	–
CN(Cc1ccc2nccnc2c1)C(=O)CCC1(Cc2cccs2)CCC(=O)N1 (centres undefined)	–	–	–	–
CCCCC(=O)N(CCn1cccn1)c1nc2c(F)cccc2s1	–	–	–	–
COc1ccc(Cc2nnc(Nc3cccc(OC)c3)[nH]c2=O)cc1	–	–	57	–
CCOC(=O)C1(CCCc2ccccc2)CCN(C(=O)c2cnsn2)CC1	–	–	–	–
COc1ccccc1-n1c(SCC(=O)Nc2cccc(F)c2)nnc1-c1cccnc1	–	–	46	–
CC(C)(C)c1ccc(NC(=O)Nc2ccccc2[N+](=O)[O-])cc1	–	–	62.2	–
CS(=O)(=O)N1CCN(Cc2ccccc2)CC1	–	–	–	–
CCOc1ccc(N(C(C)C(=O)Nc2ccccc2OC)S(C)(=O)=O)cc1 (centres undefined)	–	–	–	–
CCCCOc1ccc(-c2nn(-c3ccccc3)cc2/C=c2\sc3nc(=O)c(C)nn3c2=O)cc1C	–	–	–	–
Cc1ccc(C2=NS(=O)(=O)N(C)C(C(=O)N(C)C3CCCCC3)=C2)cc1	–	–	–	–
CCN1CCN(Cc2c(O)ccc3c4c(c(=O)oc23)CCC4)CC1	–	–	–	–
Cc1cc(Nc2ccc3c(c2)OCO3)nc(Nc2nccc3ccccc23)n1	–	–	35	–
COc1ccc(C(=O)NC2CCSC2=O)cc1[N+](=O)[O-] (centres undefined)	2.0	–	–	–
O=C1NN(c2ccc(F)c(Cl)c2)C(=O)/C1=C\c1ccc(Br)cc1	–	–	–	–
C=CC(=O)Nc1ccc(Br)c(C)c1	–	–	62	–
Cc1ccccc1NC(=O)CN1CCN(Cc2ccccc2)CC1	–	–	–	–
CN(C)c1ccc(Nc2nc(N)c3ccccc3n2)cc1	–	–	90.8	–
COc1cc(C(=O)N/N=C/c2ccc(OC)c(OC)c2C(=O)O)cc(OC)c1OC	–	–	67	–
CCCCC(=O)NC(c1ccc(OC)cc1)c1ccc2cccnc2c1O (centres undefined)	–	–	80.3	–
CCN(CC)CCN1C(=O)c2cccc3c(Cl)ccc(c23)C1=O	–	–	70	–
SMILES	FBW7 act	GPR151 ag	TEAD-YAP inh	MITF inh
C/C(=N\NC(=O)c1cnccn1)c1cccs1	–	–	–	–
CN(Cc1ccccc1)C(=O)c1cc(COc2cccc3cnccc23)on1	–	–	33.4	–
Brc1ccc(-c2ccc(C3CCCCC3)cn2)cc1	–	–	63	–
COC(=O)c1nnn(CC(=O)Nc2ccccc2C)c1C(=O)OC	–	–	–	–
COc1ccccc1C(Nc1cc(C)ccn1)c1ccc2cccnc2c1O (centres undefined)	–	–	84	–
Cn1nccc1Nc1nc(NCCN2CCOCC2)c2ncn(-c3ccsc3)c2n1	–	–	50	–
N=C(N)c1ccc(OCCCCCOc2ccc(C(=N)N)cc2)cc1	–	–	44!	–
O=C1C(Nc2ccc(O)cc2)=C/C(=N/S(=O)(=O)c2cccs2)c2ccccc21	–	–	97.4	–
CC(=O)Nc1ccc(NC2=C/C(=N/S(=O)(=O)c3ccccc3)c3ccccc3C2=O)cc1	–	–	99	–
OCCN1CCN(Cc2ccc(OCc3ccccc3)cc2)CC1	–	–	–	–
CCCCCN1C(=O)C(=O)c2ccccc21	–	–	–	–
O=C1NC(=O)C(=Cc2ccc(OC(F)F)cc2)C(=O)N1	–	–	–	–
O=C(/C=C/c1cccs1)Nc1ccc(Cl)c2ncsc12	–	–	87.0	–
O=[N+]([O-])C1=C(Nc2ccc(Cl)c(Cl)c2)CS(=O)(=O)C1	–	–	–	–
N#CC(C#N)C(C#N)(C#N)C1CCCC1=O (centres undefined)	–	–	–	78.3
COc1cc(SC)ccc1C(=O)Nc1nc2c(s1)C(=O)CC(C)(C)C2	–	–	–	–
CC[C@]1(O)CC2CN(CCc3c([nH]c4ccccc34)[C@@](C(=O)OC)(c3cc4c(cc3OC)N(C)[C@H]3[C@@](O)(C(N)=O)[C@H](O)[C@]5(CC)C=CCN6CC[C@]43[C@@H]65)C2)C1 (some centres undefined)	–	–	47	–
COc1ccc(C2/C(=C(/O)c3ccc(Cl)cc3)C(=O)C(=O)N2CCCO)cc1 (centres undefined)	–	–	–	–
O=C(CCc1nnc(Cc2c[nH]c3ccccc23)o1)NCCn1ccc2ccccc21	2.3	–	–	–
Cc1noc(C)c1COC(=O)Cc1coc2cc3c(cc12)CCC3	–	–	–	–
COc1cccc(NC(=O)c2cccc(C)c2OC)c1	–	–	–	–
O=C(Cc1cccs1)Nc1cccc(-c2ccc(N3CCCCC3)nn2)c1	–	–	51.5	–
Cc1cccc(OCC(=O)Nc2nccs2)c1	–	–	53.5	–
C=CCc1cccc(/C=N/NC(=O)c2ccccc2OC)c1O	–	–	–	–
COc1ccc2cc3c(N)nn(C(=O)c4ccc(Br)o4)c3nc2c1	–	–	43	–
SMILES	FBW7 act	GPR151 ag	TEAD-YAP inh	MITF inh
CCOC(=O)C1CCCN(C(=O)Cc2c(F)cccc2Cl)C1 (centres undefined)	–	–	–	–
O=C(NCCc1ccccc1)C1CCN(C(=O)NCc2ccccc2)CC1	–	–	–	–
O=c1c2cccnc2n(Cc2cccc(F)c2)c(=O)n1Cc1ccc(F)cc1	–	–	–	–
Clc1ccc(-c2cn3c(n2)sc2ccccc23)cc1	2.7	–	–	–
CC(C)NC(=O)Cn1c(SCC(=O)NC2CC2)nc2ccccc21	–	–	–	–
COc1ccccc1-c1cnc2c(NC3CCC(O)CC3)nccn12 (centres undefined)	–	–	50	–
CCOC(=O)c1sc(NC(=O)c2cccc(Cl)c2)nc1-c1ccccc1	–	–	–	–
CN1CCN(C(=O)c2ccc(-c3nc(Nc4ccccc4)c4ncn(-c5ccsc5)c4n3)cc2)CC1	–	–	–	–
COc1cc(C(=O)Nc2ccc3c4c(cccc24)CC3)cc(OC)c1OC	–	–	52.8	–
Cc1cccc(CNC(=O)Cn2nc(C)n3c(cc4cc(C)ccc43)c2=O)c1	–	–	–	–
Cc1ccc(C(=O)Nc2nnc(SCC(=O)NCC3CCCO3)s2)cc1 (centres undefined)	–	–	42	–
CC1=CCC(C(=O)O)C(C(=O)Nc2ccc(-c3nc4ccc(C)cc4s3)cc2)C1 (centres undefined)	–	–	59	–
Cc1ccc(S(=O)(=O)Nc2ccccc2C(=O)Nc2ccc(F)cc2)cc1	–	–	–	–
COc1ccc(F)c(CN2CCC(n3nccc3NC(=O)C3CCCC3)CC2)c1	–	–	–	–
O=C1CCc2ccc(OCc3cn4ccccc4n3)cc21	–	–	57.7	–
CCOC(=O)c1ccc(N=Cc2c(O)n(Cc3ccccc3)c(=O)[nH]c2=O)cc1	–	–	–	–
Cc1ccc(C2c3c(-c4ccc(F)cc4)n[nH]c3C(=O)N2c2ccccc2)cc1 (centres undefined)	–	–	–	–

Compound activity (PubChem)
